HEK293 tox = HEK 293 cell cytotoxicity | AID 1345083 | Potency, µM (doses to about 115 µM), inactives show top-dose activity change, negative = cytotoxicity, most hits filed as inhibitors | HEK 293 viability, ATP luminescence (CellTiter-Glo), 48-72 h | actives 6.6% (n = 94,000); note: % is set by controls: 0 for no effect and ±100 for the full control effect; nearly all actives have a fitted effect of over 60% in size
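Cells seeded first (HEK 293, 250 cells/well), then compound added by pintool. Incubation ran 48 or 72 hr at 37 degree Celsius. CellTiter-Glo was added and luminescence imaged after 10 min at room temperature.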
Luciferase inh = Photinus pyralis luciferase inhibition; purified P. pyralis luciferase, luminescence, biochemical; Potency, µM (top dose mostly 115 µM), usual class: inhibitors; actives 2.5% (n = 76,000); AID 1347043; note: % is set by controls: 0 for no effect and ±100 for the full control effect; nearly all actives have a fitted effect of over 65% in size
Target sequence (P08659 whole entry, looked up): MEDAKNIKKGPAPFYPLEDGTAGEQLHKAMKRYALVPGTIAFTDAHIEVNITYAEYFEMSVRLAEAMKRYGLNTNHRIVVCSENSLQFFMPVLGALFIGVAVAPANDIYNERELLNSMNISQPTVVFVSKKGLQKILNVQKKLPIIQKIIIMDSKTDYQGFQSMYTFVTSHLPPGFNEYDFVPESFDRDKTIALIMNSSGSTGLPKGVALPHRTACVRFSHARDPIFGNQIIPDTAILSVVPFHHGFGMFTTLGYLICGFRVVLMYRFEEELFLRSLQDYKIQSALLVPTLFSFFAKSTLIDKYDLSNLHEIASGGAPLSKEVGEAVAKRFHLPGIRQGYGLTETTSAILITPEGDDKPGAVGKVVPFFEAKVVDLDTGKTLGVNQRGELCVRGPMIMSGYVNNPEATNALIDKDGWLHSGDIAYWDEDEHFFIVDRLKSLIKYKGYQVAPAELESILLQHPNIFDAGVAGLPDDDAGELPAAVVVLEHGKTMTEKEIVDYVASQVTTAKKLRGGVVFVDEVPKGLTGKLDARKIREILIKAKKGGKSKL
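Inhibitors were tested against purified firefly luciferase in a biochemical, low-substrate format (both substrates at 10uM) and luminescence measured with a CCD imager.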
NPR1 antag = blocks ANP-stimulated signaling of human Npr1 receptor | Potency, µM (titrated, usually from 46.3 µM), without a hit: at the top dose activity change, negative = inhibition, most hits filed as inhibitors | actives 1.6% (n = 76,000) | AID 1347048 | HEK293 hNpr1 GloSensor cGMP, ANP-stimulated luminescence; calls by dose curve; note: % is set by controls: 0 for no effect and ±100 for the full control effect; nearly all actives have a fitted effect of over 60% in size
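HEK293 cells stably expressing human Npr1 and cGMP GloSensor pGS-40F, loaded 2 h with 2% GloSensor reagent, given compound 30 min at room temperature. Luminescence read before and 20 min after 0.1 nM hNppA.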
3T3 cytotox = cytotoxic compounds in NIH 3T3 cells; NIH 3T3 viability, CellTiter-Glo ATP luminescence, 48-72 h; actives 4.3% (n = 94,000); Potency, µM (titrated, usually from 96.7 µM), for inactives: top-dose activity change, negative = cytotoxicity, usual class: inhibitors; AID 1345082; note: % is set by controls: 0 for no effect and ±100 for the full control effect; nearly all actives have a fitted effect of over 55% in size
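NIH 3T3 cells at 400 cells/well received 23 nL of compound by pintool and were incubated 48 or 72 h at 37 °C. Viability was read as ATP-coupled CellTiter-Glo luminescence.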
NPR1 antag cnf = hNpr1 antagonism, confirmation assay | shares compounds with NPR1 antag | HEK293 hNpr1 cGMP GloSensor luminescence, ANP-stimulated | Potency, µM (doses to about 57.6 µM), for the others: top-dose activity change, negative = inhibition, most hits filed as inhibitors | actives 76% (n = 1,400) | AID 1347044; calls by dose curve; note: nearly all actives have a fitted effect of over 70% in size
NPR2 antag = hNpr2 antagonism, selectivity versus Npr1. HEK293 hNpr2 GloSensor cGMP luminescence, CNP-stimulated. actives 67% (n = 1,400). shares compounds with NPR1 antag. Potency, µM (doses to about 57.6 µM), for inactives: at the highest dose activity change, negative = inhibition, hits mostly inhibitors; calls by dose curve; note: nearly all actives have a fitted effect of over 70% in size
FLuc counter = counter-screen for Npr1 antagonists: firefly luciferase inhibitors | Potency, µM (doses to about 57.6 µM), for inactives: top-dose activity change, negative = inhibition, hits mostly inhibitors | actives 0.7% (n = 1,400) | shares compounds with NPR1 antag | purified FLuc enzyme, luminescence, Km substrate; note: 0% is about no effect
GloSensor cGMP = control cell line activity, Npr1 antagonist counter-screen. shares compounds with NPR1 antag. HEK293 GloSensor cGMP, SNP-stimulated, luminescence. Potency, µM (series often up to 57.6 µM), inactives show at the top dose activity change, negative = inhibition, actives largely listed as inhibitors. actives 69% (n = 1,400); calls by dose curve; note: % is set by controls: 0 for no effect and ±100 for the full control effect; nearly all actives have a fitted effect of over 70% in size
Numbers without * were called inactive; i = inactive; u = inconclusive; x = not tested or not shown; [ ] = another dose, or the depositor's remark. Most compounds without a hit are left out; they make up all but 11% or so of the library. Unless noted, calls come from the whole dose curve; as a rule, active = well fitted curve in the direction sought with a large enough effect; inconclusive = small, poorly fitted or top-dose-only effect, or another doubt; inactive = no such curve, though single readings can be large; an effect the other way counts as inactive or inconclusive. Potency is the fitted concentration of half-maximal effect.

SMILES	HEK293 tox	Luciferase inh	NPR1 antag	3T3 cytotox	NPR1 antag cnf	NPR2 antag	FLuc counter	GloSensor cGMP
O=C1NCc2ccccc2CC12CCCN2Cc1ccsc1 (stereo not drawn)	-24%	x	x	-22%	x	x	x	x
CC1=NS(=O)(=O)N(C)C=C1C(=O)OCc1noc(-c2cccs2)n1	u	i	10µM*	u	22µM*	19µM*	-2%	22µM*
CC1(C(=O)Nc2ccc(F)c(F)c2)CCCCC(=O)N1 (stereo not drawn)	0%	i	3%	-3%	x	x	x	x
CC(C)(C)C(=O)NC1CCN(c2ccnc3ccnn23)CC1	1%[172 µM]	x	x	0%[138 µM]	x	x	x	x
COc1ccc(CN2CCOc3nc(-c4cccc(C(F)(F)F)c4)ncc3C2=O)cc1	u	i	32µM*	u	35µM*	35µM*	-6%[86.2 µM]	40µM*
COc1ccc(NC(=O)N2CCCC2c2nncn2C2CCCC2)c(OC)c1 (stereo not drawn)	3%	i	1%	u	x	x	x	x
O=C(C1CCCC1)N1CC2(CCN(C3COC3)CC2)Cc2ccccc21	-10%	x	x	u	x	x	x	x
COCCN1CCC(C(=O)Nc2cccc(NC(=O)Cc3ccccc3)c2)C1 (stereo not drawn)	3%	i	6%	-6%	x	x	x	x
N#Cc1cccc(OCc2nnc(C(=O)N3CCC[C@@H]3c3nc4ccccc4[nH]3)n2-c2ccccc2)c1	-13%	i	-17%	u	x	x	x	x
COc1cccc(-c2ccccc2CN)c1	-16%[172 µM]	x	x	-8%[138 µM]	x	x	x	x
Cc1ccsc1C(=O)N1CCC2(CC1)N=C(c1cccc(Br)c1)NO2	u	i	13µM*	u	27µM*	u	3%	27µM*
O=C(c1ccccc1Br)N1CCN(c2cc(-c3ccc(Cl)cc3)[nH]n2)CC1	u	i	2.5µM*	25µM*	19µM*	19µM*	0%	12µM*
CC1=C[C@@H](CNC(=O)c2cccc(F)c2)[C@H](C(C)C)C[C@H]1CC(=O)NCc1cccnc1	u	i	-13%	u	x	x	x	x
COc1cc(CNC(=O)c2nc3cccnc3n(CC(C)C)c2=O)cc(OC)c1	-8%	x	x	-17%	x	x	x	x
COc1cccc(C(=O)NC2CCN(C(=O)c3ccc(-c4cncnc4)cc3)CC2)c1	-5%	x	x	-21%	x	x	x	x
COc1ccc(-c2nccn3cc(C(=O)NCc4ccc(OC)c(OC)c4)nc23)cc1	u	i	13µM*	-26%	19µM*	15µM*	0%	3%
Cc1ccc(CNC(=O)C2(CCO)CC23CCOCC3)o1 (stereo not drawn)	i	i	-3%	-1%	x	x	x	x
CCOC(=O)c1cccc(NC(=O)c2cnc(-c3ccc(C)cc3)nc2-c2ccncc2)c1	u	i	-15%	-16%	x	x	x	x
O=C(C1CCCN1c1nccc(Nc2ccccc2F)n1)N1CCCC1 (stereo not drawn)	-19%	x	x	-23%	x	x	x	x
COc1ccc(CN2C(=O)[C@@H]3C[C@@H](CN3C(=O)c3cnccn3)Oc3ccccc32)cc1	3%[172 µM]	i	0%[70.6 µM]	u	x	x	x	x
O=C1NCCCCCCN(C(=O)C2CCC2)[C@H]2C[C@H](c3nc(-c4cccnc4)no3)C[C@@H]12	1%	i	7%	-24%	x	x	x	x
CC(C)NC(=O)N(C1CC1)C1CCOC2(CCN(C(=O)C3CC3)CC2)C1 (stereo not drawn)	-1%	x	x	-10%	x	x	x	x
C=CCc1ccccc1OCCN(C)Cc1ncnn1CC	u	i	0%	-27%	x	x	x	x
S=C(Nc1ccccc1)N[C@H]1CO[C@H]2[C@@H]1OC[C@H]2OCc1ccccc1	u	i	-19%[70.6 µM]	-19%[138 µM]	x	x	x	x
CCCC1=Nc2cc(C(=O)NCCc3ccc(C)cc3)ccc2Sc2ccc(C)cc21	u	i	-3%	u	x	x	x	x
SMILES	HEK293 tox	Luciferase inh	NPR1 antag	3T3 cytotox	NPR1 antag cnf	NPR2 antag	FLuc counter	GloSensor cGMP
O=C1CC(c2ccccc2)N(C(=O)CNC(=O)Cn2c(=O)oc3ccccc32)CCCCCCN1 (stereo not drawn)	-22%	i	2%	-5%	x	x	x	x
COc1ccc(C2Cn3nnc(C(=O)N4CCN(C(=O)Cc5ccccc5Cl)CC4)c3CO2)cc1 (stereo not drawn)	u	i	u	0%	12µM*	15µM*	1%	11µM*
COc1ncccc1-c1cc(C2=CCOCC2)c2cncn2c1	-17%[172 µM]	i	5%[70.6 µM]	u	x	x	x	x
Cn1nc(C2CCN(S(=O)(=O)c3ccc4c(c3)CCCC4)CC2)n(C2CCCC2)c1=O	u	i	11µM*	u	19µM*	19µM*	1%	14µM*
COc1ccc(-c2cn3c(n2)CO[C@@H](CNS(=O)(=O)c2ccc(C)cc2)C3)cc1	-12%[172 µM]	i	28µM*	-32%[174 µM]	31µM*	31µM*	u	28µM*
COCC1CCCN(C(=O)c2cc(Cn3c(C)nc4ccccc43)[nH]n2)C1 (stereo not drawn)	-27%	i	-2%	-30%	x	x	x	x
Cc1noc(C)c1-c1cc2cc(C(C)C)oc2c(NCc2cccnc2)n1	u	i	2%[70.6 µM]	u	x	x	x	x
O=C(Cc1c[nH]c2ncc(-c3ccccc3C(F)(F)F)cc12)NCc1cccnc1	u	i	7.9µM*	u	16µM*	20µM*	-2%[86.2 µM]	16µM*
COc1ccc(CCNC(=O)CC(c2cccc(F)c2)c2cn(C)c3ccccc23)cc1OC (stereo not drawn)	20µM*	i	18µM*	22µM*	24µM*	27µM*	4%	27µM*
O=C(NCc1ccccc1Cl)c1csc(N2CCN(c3ccc(F)cc3)CC2)n1	u	i	11µM*	u	22µM*	22µM*	-7%	19µM*
